# Test results: PubChem BioAssay (NCATS)
# Records with an inconclusive call do not appear. A call without a number means that no potency is given here. Active and inactive are the calls of the source. The call rests on the fitted dose curve; in most records, active means well fitted curve in the direction sought with a large enough effect; inconclusive means small, poorly fitted or top-dose-only effect, or another doubt; inactive means no such curve, though single readings can be large; an effect the other way counts as inactive or inconclusive.
# Columns and labels:
# [1] = MultiTox-Fluor Cytotoxicity Assay - LYMP1-001 - Dead Cells (AID 946)
# Summary of the method: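 LYMP1-001 lymphoblastoid cells (2500/well) treated 16 h at 37 C. Dead-cell protease cleavage of bis-AAF-R110 read at Ex/Em 485/520. Normalized to DMSO and 15 uM tetraoctylammonium bromide; AC50 from Hill fits.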
# [2] = MultiTox-Fluor Cytotoxicity Assay - LYMP1-001 - Live Cells (AID 947)
# [3] = Cell Viability - LYMP1-002 - Assay at 16 hr (AID 948)
# Summary of the method: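 Human lymphoblastoid cells (LYMP1-002), 2500/well, were preincubated 5 hr at 37 C, then exposed to compounds for 16 hr at 37 C in complete medium. Cellular ATP was read by CellTiter-Glo luminescence after 30 min at room temperature; AC50 from Hill fits.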
# [4] = MultiTox-Fluor Cytotoxicity Assay - LYMP1-002 - Live Cells (AID 955)
# Summary of the method: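 Human lymphoblastoid LYMP1-002 cells, 2500/well, treated 16 h at 37 C in complete medium. Live-cell protease activity via GF-AFC fluorescence (Ex/Em 405/510) after 60 min reagent incubation; AC50 from Hill fits.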
# [5] = MultiTox-Fluor Cytotoxicity Assay - LYMP1-003 - Live Cells (AID 962);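 further: cytotoxic hits lower the live-cell protease signal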
# Summary of the method: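 LYMP1-003 lymphoblastoid cells, 2500/well in complete medium, treated 16 h at 37 C; live-cell protease cleavage of GF-AFC read by fluorescence (Ex/Em 405/510) after 60 min reagent; AC50 from Hill fits of concentration-response.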
# [6] = Cell Viability - LYMP1-003 - Assay at 24 hr (AID 963)
# Summary of the method: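 Human lymphoblastoid LYMP1-003 cells, 2500/well, treated 24 h at 37 C in complete medium. Viability read as intracellular ATP by CellTiter-Glo luminescence after 30 min at room temperature; AC50 from Hill-equation fits of qHTS concentration-response.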
# [7] = Cell Viability - LYMP1-003 - Assay at 40 hr (AID 964); further: nearly all actives have a fitted effect of over 60% in size; further: potency means the concentration at half of the fitted maximal effect
# Summary of the method: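 LYMP1-003 human lymphoblastoid cells, 2500/well, preincubated 5 h at 37 C, then treated with compound for 40 h at 37 C. Intracellular ATP read by CellTiter-Glo luminescence after 30 min at room temperature; AC50 from Hill-equation fits.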
# [8] = Cell Viability - LYMP2-003 (AID 965);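 further: cells exposed to compounds for 24 h before reading; nearly all actives have a fitted effect of over 50% in size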
# Summary of the method: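 Human lymphoblastoid cells (2500/well) were pre-incubated 5 hr at 37 C, then exposed to compounds over a concentration range for 24 hr at 37 C. Intracellular ATP was read by CellTiter-Glo luminescence; AC50 came from Hill-equation fits.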
# [9] = Cell Viability - LYMP2-004 (AID 966); further: nearly all actives have a fitted effect of over 65% in size
# Summary of the method: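 Lymphoblastoid LYMP2-004 cells, 2500 per well, were preincubated for 5 hr and then treated with compound for 24 h at 37 C in complete medium. Viability was read as cellular ATP by CellTiter-Glo luminescence, and AC50 values were taken from Hill fits to concentration-response data.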
# [10] = Cell Viability - LYMP2-005 (AID 967); further: series mostly up to about 92 µM
# Summary of the method: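 CellTiter-Glo luminescence (cellular ATP) read-out; LYMP2-005 lymphoblastoid cells, 2500/well, 5 h pre-incubation, then 24 h compound exposure at 37 C in complete medium. Tetraoctylammonium bromide positive control; AC50 by standard Hill fit.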
# [11] = Cell Viability - LYMP2-011 (AID 969); further: nearly all actives have a fitted effect of over 60% in size
# Summary of the method: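 2500 cells/well in complete medium, compound-treated 24 h at 37 C. Viability read as intracellular ATP by CellTiter-Glo luminescence after 30 min at room temperature. AC50 from Hill fits of qHTS concentration-response data.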
# [12] = Cell Viability - LYMP2-013 (AID 970); further: series mostly up to about 92 µM; nearly all actives have a fitted effect of over 55% in size
# Summary of the method: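 Human lymphoblastoid LYMP2-013 cells, 2500/well, treated 24 h at 37 C in complete medium; viability as intracellular ATP by CellTiter-Glo luminescence after 30 min. AC50 from Hill fits of qHTS concentration-response.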
# [13] = Cell Viability - LYMP2-015 (AID 971); further: nearly all actives have a fitted effect of over 55% in size
# Summary of the method: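 LYMP2-015 human lymphoblastoid cells (2500/well) in complete medium, compound-treated 24 h at 37 C; viability read as cellular ATP by CellTiter-Glo luminescence after 30 min at room temperature. AC50 from Hill-equation fits of qHTS concentration-response data.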
# [14] = Cell Viability - LYMP2-017 (AID 972); further: series mostly up to about 92 µM; nearly all actives have a fitted effect of over 55% in size
# Summary of the method: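 LYMP2-017 human lymphoblastoid cells (2500/well) settled 5 hr at 37 C, then exposed to compound 24 hr at 37 C in complete medium. Viability taken as intracellular ATP by CellTiter-Glo luminescence after 30 min at RT; AC50 from Hill fits.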
# [15] = Cell Viability - LYMP2-019 (AID 973); further: nearly all actives have a fitted effect of over 55% in size
# Summary of the method: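 Human lymphoblastoid LYMP2-019 cells (2500/well) preincubated 5 h at 37 C, then treated 24 h at 37 C in complete medium. Viability by CellTiter-Glo ATP luminescence after 30 min at room temperature; AC50 from Hill fits.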
# [16] = Cell Viability - LYMP2-021 (AID 974)
# Summary of the method: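 Human lymphoblastoid LYMP2-021 cells, 2500/well in complete medium, treated 24 hours at 37 C. Intracellular ATP by CellTiter-Glo luminescence (30 min, RT); AC50 from Hill fits of concentration-response.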
# [17] = Cell Viability - LYMP2-023 (AID 975)
# Summary of the method: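 LYMP2-023 human lymphoblastoid cells, 2500/well, preincubated 5 hr at 37 C, then compound-treated 24 hr at 37 C in complete medium. CellTiter-Glo luminescence (ATP) after 30 min at room temperature; AC50 from Hill-equation fits; tetraoctylammonium bromide positive control.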
# [18] = Cell Viability - LYMP2-025 (AID 976); further: series mostly up to about 92 µM
# Summary of the method: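 Human lymphoblastoid LYMP2-025 cells, 2500/well, exposed 24 h at 37 C in complete medium in 1536-well qHTS. Viability as cellular ATP by CellTiter-Glo luminescence; AC50 from Hill fits of concentration-response data.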
# [19] = Cell Viability - LYMP2-002 (AID 977); further: series mostly up to about 92 µM
# Summary of the method: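 Human lymphoblastoid LYMP2-002 cells, 2500 per well, exposed to compounds for 24 h at 37 C in complete medium; viability read as intracellular ATP by CellTiter-Glo luminescence, AC50 from Hill fits.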
# [20] = Cell Viability - LYMP2-008 (AID 980); further: nearly all actives have a fitted effect of over 60% in size
# Summary of the method: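 LYMP2-008 lymphoblastoid cells (2500/well) plated 5 h, then treated 24 h at 37 C in complete medium. Viability read as intracellular ATP by CellTiter-Glo luminescence after 30 min at room temperature; AC50 from Hill fits.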
SMILES,Potency [1],outcome [2],outcome [3],outcome [4],outcome [5],outcome [6],Potency [7],outcome [8],outcome [9],outcome [10],outcome [11],outcome [12],outcome [13],outcome [14],outcome [15],outcome [16],outcome [17],outcome [18],outcome [19],outcome [20]
CC(=O)/C=C/c1ccccc1,inactive,inactive,inactive,inactive,inactive,inactive,inactive,inactive,inactive,inactive,inactive,inactive,inactive,inactive,inactive,inactive,inactive,inactive,inactive,inactive
CCOC(=O)c1ccccc1N,inactive,inactive,inactive,inactive,inactive,inactive,inactive,inactive,inactive,inactive,inactive,inactive,inactive,inactive,inactive,inactive,inactive,inactive,inactive,inactive
Oc1ccccc1Cl,inactive,inactive,inactive,inactive,inactive,inactive,inactive,inactive,inactive,inactive,inactive,inactive,inactive,inactive,inactive,inactive,inactive,inactive,inactive,inactive
c1ccc(Nc2ccc3ccccc3c2)cc1,inactive,inactive,inactive,inactive,inactive,inactive,inactive,inactive,inactive,inactive,inactive,inactive,inactive,inactive,inactive,inactive,inactive,inactive,inactive,inactive
CC(C)COC(=O)c1ccccc1C(=O)OCC(C)C,inactive,inactive,inactive,inactive,inactive,inactive,inactive,inactive,inactive,inactive,inactive,inactive,inactive,inactive,inactive,inactive,inactive,inactive,inactive,inactive
COC1=CC(=O)OC(CCc2ccc3c(c2)OCO3)C1 (stereo not given),inactive,inactive,inactive,inactive,inactive,inactive,,inactive,inactive,inactive,inactive,inactive,inactive,inactive,inactive,inactive,inactive,inactive,inactive,inactive
Oc1ccccc1O,,,,,,,7.94 µM (active),,,,,,,,,,,,,
c1ccc2c(c1)-c1cccc3cccc-2c13,inactive,inactive,inactive,inactive,inactive,inactive,inactive,inactive,inactive,inactive,inactive,inactive,inactive,inactive,inactive,inactive,inactive,inactive,inactive,inactive
